Screening data: PubChem BioAssay, National Center for Advancing Translational Sciences (NCATS)
Shiga inhibitor = A qHTS for Small Molecule Inhibitors of Shiga Toxin; Vero cells, Shiga toxin protein synthesis inhibition reporter; inhibition, % at 38.7 µM; hit rate 9.2% among 290,000; AID 2315, 2010; in the data active means inhibition mostly above about 28%, no sharp cut-off; inactive means mostly below about 43%
MARV entry inh = qHTS for inhibitors of binding or entry into cells for Marburg Virus | Marburg virus pseudotyped entry inhibition, cell reporter | AID 540276, 2011 | hit rate 1.8% among 300,000 | Potency, µM (titrated, usually from 37.8 µM), actives largely listed as inhibitors; calls by dose curve; tested in HEK293 cells
Cycloheximide cs = Cycloheximide Counterscreen for Small Molecule Inhibitors of Shiga Toxin; cell reporter, cycloheximide protein synthesis inhibition counterscreen; max response, %; hit rate 12% among 300,000; AID 2314, 2010; in the data active means max response mostly above about 13%, no sharp cut-off; inactive means mostly below about 14%; further: read at 38.3 µM for the half of the compounds with a filed dose
Pf growth 96h = Primary qHTS for delayed death inhibitors of the malarial parasite plastid, 96 hour incubation; AID 504834, 2011; Potency, µM (series often up to 28.7 µM), actives largely listed as inhibitors; hit rate 6.9% among 320,000; P. falciparum luciferase reporter growth, 96 h
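Plates of compound plus infected erythrocytes (2% hematocrit, 0.05% parasitemia final) incubate 96 hours, 37 C, 5% CO2. Detection reagent added; reduced luminescence from the parasites' luciferase reporter flags inhibition.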
Pf growth 48h = Primary qHTS for delayed death inhibitors of the malarial parasite plastid, 48 hour incubation | P. falciparum luciferase growth in erythrocytes, 48 h | Potency, µM (doses to about 28.7 µM), most hits filed as inhibitors | hit rate 5.9% among 310,000
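Erythrocytes infected with P. falciparum carrying an integrated firefly luciferase reporter (2% hematocrit, 0.1% parasitemia final) were exposed to compounds in RPMI 1640 with 0.5% Albumax at 37 C, 5% CO2. Growth inhibition was scored as reduced luminescence.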
LASV entry inh = qHTS for Inhibitors of binding or entry into cells for Lassa Virus; Lassa virus pseudotype entry inhibition, cell reporter; Potency, µM (series often up to 37.9 µM), hits mostly inhibitors; hit rate 1.2% among 300,000; calls by dose curve; tested in HEK293 cells; further: nearly all actives have a fitted effect of over 50% in size
A number is an active result; - = inactive; ? = inconclusive; . = no result given; + = active, no number; [ ] = remark or other dose. Hits are enriched below; roughly 19% of the tested compounds scored in any of these assays. Unless noted, the call rests on the fitted dose curve; in most records, active means well fitted inhibition curve with a large enough effect; inconclusive means small, poorly fitted or top-dose-only effect, or another doubt; inactive means no such curve, though single readings can be large or run the other way.

SMILES | Shiga inhibitor | MARV entry inh | Cycloheximide cs | Pf growth 96h | Pf growth 48h | LASV entry inh
CCc1ccc(C2=NN(CCC(=O)NCCc3ccc(Cl)cc3)C(=O)CC2)cc1 | . | . | . | . | . | -
Cc1ccc(OCCNC(=O)c2ccc(COc3ccccc3)o2)cc1 | . | - | . | - | - | ?
COc1cc(-c2cc3nc4ccccc4n3c(N)c2C#N)cc(OC)c1OC | - | ? | - | ? | - | ?
CC(C)(C)c1cc[n+](C2=C([O-])c3ccccc3C(=O)/C2=N\S(=O)(=O)c2ccccc2)cc1 | 94.8 | - | 58.3 | 4.15µM | 3.7µM | -
Cc1ccc(NC(C)C(=O)N/N=C/c2ccc([N+](=O)[O-])s2)cc1 (centres undefined) | - | ? | - | 14.7µM | ? | ?
Cc1ccc(C2=NN(CCC(=O)NCc3ccc4c(c3)OCO4)C(=O)CC2)cc1 | - | ? | 20 | ? | - | -
Cc1cc(N)c(-n2cc3c(=O)n(C)c(=O)n(C)c3c2)cc1C | - | - | 39.9 | . | ? | -
CSc1ccc(S(=O)(=O)N2CCCC2)cc1 | - | - | - | . | - | -
c1ccc(COc2cncc(-c3cccnc3)c2)cc1 | . | . | . | ? | 10.4µM | .
CCOC(=O)C1CCN(c2c(NCc3ccc(C(=O)NCCOC)cc3)c(=O)c2=O)CC1 | - | ? | - | - | - | -
COc1cc(C=O)ccc1OC(=O)c1ccc(C(C)C)cc1 | - | ? | 35 | - | - | -
O=C(Cc1ccc(-c2ccccc2)cc1)Nc1ncccc1O | 80 | . | 37 | - | - | .
COc1cccc(C2=NNC(=NCc3ccccc3)SC2)c1 | 46.8 | ? | 41.4 | - | ? | ?
Cn1nnc(NC(=S)NC(=O)c2ccco2)n1 | - | - | - | - | - | -
Cc1c(C(=O)N/N=C/c2ccccc2)sc(=S)n1C | - | - | - | 13µM | - | -
COc1ccc(CNC(=O)c2c(O)c3cccc4c3n(c2=O)CCC4)cc1OC | - | - | - | - | - | -
O=C1c2ccccc2C(=O)N1CCSc1nncs1 | - | - | - | - | - | -
CCCn1nnc(NC(=O)c2cc3ccccc3o2)n1 | 74 | ? | 43 | - | - | -
CCN(CC)c1ccc(/C=C2\C(=O)c3ccc(C(=O)O)cc3C2=O)cc1 | + | ? | 130 | - | - | -
CCCC(=O)Nc1ccc(S(=O)(=O)N2CCCC2)cc1 | - | - | - | . | - | -
COc1cc(CNCc2ccc(SC)cc2)cc(OC)c1 | - | ? | - | - | - | -
C=C(C)[C@H]1CN[C@H](C(=O)O)[C@@H]1CC(=O)O | . | - | . | . | . | .
CCOC(=O)C1CCCN(C(=O)c2ccc(OC)c([N+](=O)[O-])c2)C1 (centres undefined) | - | - | - | ? | - | -
CCC1(C)Cc2ccccc2-c2nc(NCCCO)n(-c3ccccc3)c(=O)c21 (centres undefined) | - | - | - | 10.4µM | . | -
CCOc1ccccc1C(=O)n1nc(C)cc1C | - | - | - | - | ? | -
SMILES | Shiga inhibitor | MARV entry inh | Cycloheximide cs | Pf growth 96h | Pf growth 48h | LASV entry inh
Cc1cc(C(=O)NC2CCC(C)CC2)c(C)o1 (centres undefined) | 79.9 | . | 51.7 | - | - | .
COCCN(C(=O)Nc1ccc(F)cc1F)c1nc2ccccc2s1 | 48 | - | 34 | - | - | -
COc1ccc(CN=C2NN=C(c3ccccc3)CS2)cc1 | 100.7 | ? | 48.5 | ? | ? | ?
Nc1ccccc1SCc1cn2ccccc2n1 | 55 | ? | 68 | - | - | ?
Cn1c(=O)c2cc(S(=O)(=O)Nc3ccc4c(c3)OCO4)ccc2n(C)c1=O | - | - | - | . | ? | -
O=C(NC(=S)NC1CCCC1)c1ccccc1 | 67 | ? | 43 | - | - | -
CCN(C(=O)COC(=O)/C(C#N)=C/c1cc(C)n(CCOC)c1C)c1c(N)n(Cc2ccccc2)c(=O)[nH]c1=O | . | - | . | . | . | -
Cc1c([N+](=O)[O-])cc(C(=O)Nc2ccc3ncccc3c2)cc1[N+](=O)[O-] | . | ? | - | - | ? | -
CCCn1c(C2CCCN2c2nc(-c3cccc(Br)c3)cs2)nc2ccccc21 (centres undefined) | - | . | - | 1.9µM | ? | .
O=c1c(-c2ccc3c(c2)OCCO3)coc2cc(OC3OC(CO)C(O)C(O)C3O)ccc12 (centres undefined) | 54 | ? | 40 | - | - | ?
O=C(N/N=C/c1ccc(O)c(O)c1)N/N=C/c1ccc(O)c(O)c1 | - | ? | - | - | ? | -
Cc1ccc(-c2cc3c(n2-c2ccc(C(=O)O)cc2)CCCC3=O)cc1 | 64 | ? | 19 | - | - | -
COc1cccc(/C=C/C(=O)c2ccc3c(c2)OCO3)c1OC | . | - | . | - | - | -
Cn1nnc(NC(=S)NC(=O)Cc2ccccc2)n1 | - | - | - | 2.1µM | - | -
Nc1nc(-c2cccnc2)nc2sc3c(c12)CCCC3 | - | ? | 30.6 | - | - | ?
COC(=O)c1ccc(S(=O)(=O)c2ccc([N+](=O)[O-])cc2)cc1 | - | . | - | - | - | .
CCOc1ccc2nc(N3C(=O)/C(=C/c4ccc(Cl)cc4)NC3=S)sc2c1 | - | - | 13 | ? | - | -
CCn1c(-c2ccc(N(C)C)cc2)nc2ccccc21 | - | ? | - | ? | - | ?
COc1ccc(-c2cn3ccccc3n2)cc1OC | 78 | ? | 27 | - | - | -
COC(=O)[C@@H](Cc1c[nH]c2ccccc12)NC(=O)CCC(=O)c1ccc(F)cc1 | - | . | - | ? | ? | .
CN(CC(=O)NCCN1CCN(Cc2ccccc2)CC1)S(=O)(=O)c1cccc2nsnc12 | - | - | - | - | ? | -
CC(C)CN(/C=N/c1sc2c(c1C#N)CCCCC2)CC(C)C | - | . | - | ? | . | .
O=C1CC(c2ccncc2)c2cc3c(cc2N1)OCCO3 (centres undefined) | - | ? | - | . | - | -
Cc1ccc(Cl)cc1NC(=O)Cn1ncc2c(C)n(Cc3ccccc3F)c(C)c2c1=O | . | - | . | . | . | -
CC12CCC(=O)N1C(C(=O)Nc1nc3c(F)cc(F)cc3s1)CS2 (centres undefined) | - | - | 21 | ? | - | -
SMILES | Shiga inhibitor | MARV entry inh | Cycloheximide cs | Pf growth 96h | Pf growth 48h | LASV entry inh
Cc1cc(N2CCN(S(=O)(=O)c3ccc4ccccc4c3)CC2)n2ncnc2n1 | - | - | - | -[5.75 µM] | ? | -
N=c1c(C(=O)NCC2CCCO2)cc2c(=O)n3ccccc3nc2n1C1CCCCC1 (centres undefined) | - | ? | - | 2.62µM | - | -
O=C(/C=C/c1ccco1)c1cccnc1 | - | . | - | ? | . | .
COc1ccccc1N(CC(=O)N1CCCCCC1)S(C)(=O)=O | - | - | - | - | - | -
COc1cccc(NC(=O)N2CCC(CN3CCOCC3)CC2)c1 | . | . | . | . | . | -
Cc1ccccc1-c1nc2sc3c(c2c(=O)o1)CCC3 | - | - | - | - | - | -
CCCn1nnc(NC(=O)c2cccc(OCc3ccccc3)c2)n1 | - | - | - | . | - | -
